Among all 69,000 compounds or so, about 950 (1.4%) showed an effect of 50% or more. This excerpt belongs to a sample that is enriched for strong results.
System: Mycobacterium tuberculosis
Assay: Cornell M. t heat shock assay; also: in the data most compounds retested in dose-response had high values
Assay type: functional, organism-based
Design: dose or concentration left out as unconfirmed

| Compound | Percent Effect [%] |
| --- | --- |
| Cc1cc(=O)n(CC(=O)Nc2ccc(Cl)cc2)nc1C | -4.62 |
| Cn1cncc1C(=O)N1CCOC2(COCCN(CC3CC3)C2)C1.O=C(O)C(F)(F)F (stereo not drawn) | 41.2 |
| O=C(O)C(F)(F)F.O=C(O)C(F)(F)F.c1ccc(CN2CCn3c(Cn4cncn4)cnc3C2)nc1 | 0.3776 |
| Cc1ccc(CN2C[C@@H]3C[C@H](C(=O)NCC4CC4)N(C)[C@@H]3C2)o1.O=C(O)C(F)(F)F.O=C(O)C(F)(F)F | -27.97 |
| O=C(NC1CC1)N1CCC2(CC1)C(=O)NCCN2Cc1ccccc1.O=C(O)C(F)(F)F | 5.553 |
| O=C(O)C(F)(F)F.O=C(O)C(F)(F)F.c1cc(CO[C@@H]2CN(Cc3ccoc3)[C@@H]3CCCO[C@@H]32)ccn1 | 21.84 |
| COCCO[C@@H]1CCN(C(=O)c2ccc(C)o2)[C@@H]1Cc1cccnc1.O=C(O)C(F)(F)F | 104.5 |
| CC(C)CN1C[C@H]2CCN(Cc3cccnc3)CC[C@H]2S1(=O)=O.O=C(O)C(F)(F)F.O=C(O)C(F)(F)F | -7.462 |
| Cc1nc(CN2CCC3(CCCN(Cc4ccoc4)C3)C2=O)cs1.O=C(O)C(F)(F)F.O=C(O)C(F)(F)F (stereo not drawn) | -16.93 |
| c1cc(-c2nc(CN3CCn4c(nnc4C4CC4)C3)cs2)cs1 | 159.7 |
| COc1cc(CNCC(O)c2ccccc2)cc2c1OCO2.Cl (stereo not drawn) | -7.292 |
| CN(C)[C@@H]1CCN(C(=O)c2cccc(C#N)c2)[C@H]1Cc1cnn(C)c1.O=C(O)C(F)(F)F | 5.533 |
| N#Cc1cccc(CN2C[C@@H]3CN(c4ncccn4)C[C@@H]3C2)c1.O=C(O)C(F)(F)F | 29.7 |
| CN(C)c1nc2c(c(N3CCc4ccccc4C3)n1)CCNC2 | 101.7 |
| Cc1cccc(CN2C[C@@H]3COC[C@]3(CNC(=O)C3CC3)C2)c1.O=C(O)C(F)(F)F | 2.9 |
| COCCNc1nc2c(c(NCCc3cccs3)n1)CCNCC2 | 55.02 |
| Cc1cc(NC2CCCN(Cc3ccc(F)cc3)C2)n2nc(C)cc2n1 (stereo not drawn) | 55.79 |
| Cc1cnc(CNC(=O)[C@@]23CCO[C@@H]2CCN(c2ncccn2)C3)cn1 | 39.63 |
| O=C(NCc1cccnc1)N[C@H]1CC[C@@]2(CCC(=O)N2CC2CC2)CC1.O=C(O)C(F)(F)F | 35.19 |
| CN1C(=O)CCC12CCCN(C(=O)c1ccncc1F)C2.O=C(O)C(F)(F)F (stereo not drawn) | 38.17 |
| COc1cccc(-c2nc(CNCCCn3cccn3)cs2)c1 | 37.34 |
| O=C(O)C(F)(F)F.O=C(O)C(F)(F)F.O=C1[C@H]2CN(Cc3ccccn3)C[C@H]2CN1c1ccsc1 | -8.069 |
| Cc1cnn(CC2CN(Cc3nc4ccccc4c(=O)[nH]3)CCO2)c1 (stereo not drawn) | 8.669 |
| CSc1ccc(C(=O)N2CC(=O)N(Cc3cccs3)CC(O)C2)cc1 (stereo not drawn) | 29.81 |
| CCn1ccc(-c2cc(NCCCOc3ccccc3C)nc(C)n2)n1 | 105.6 |
| O=C(O)C(F)(F)F.c1cncc(-c2ccc3c(c2)C2(CC3)CCN(c3nncs3)CC2)c1 | 12.31 |
| CCc1nnc(CN(C)c2cc(C)nc3c(C)c(C)nn23)o1 | -40 |
| Cc1nn(C)c2nc(N(Cc3ccccn3)CC3CCCO3)sc12 (stereo not drawn) | -20.31 |
